Inconclusive results are not listed. Activity calls are given as the source filed them. The calls were made as follows, unless noted: active = hit-call score of the fitted dose curve at least 0.9, where 1 is the maximum; inconclusive = response in the unintended direction; inactive = score below 0.9.
Key:
[1] = biological target: mouse Estrogen Receptor alpha (Era), Esr1 (gene 13982) (UniProt P19785); assay: NVS_NR_mERa: NovaScreen (NVS) Nuclear Receptor Binding Assay for mouse Estrogen Receptor alpha (Era) (AID 2283378);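 also: hit means loss of bound radioligand signal relative to DMSO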
Outline: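 Cell-free radioligand competitive displacement binding, read by filter-based scintillation counting 18 h after dosing. Primary screen run in duplicate at 25 uM, actives retested in concentration series; loss of signal versus DMSO.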

[2] = biological target: human Norepinephrine Transporter (NET), SLC6A2 (gene 6530) (UniProt P23975); assay: NVS_TR_hNET: NovaScreen (NVS) Transporter Assay for human Norepinephrine Transporter (NET) (AID 2283377);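 also: cell-free membrane protein extracted from CHO cells expressing human NET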;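 as to AC50: displacement of radioligand from human NET seen as loss of scintillation signal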
Outline: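 CHO cell extracts expressing the transporter; tritiated or iodinated tracer displaced competitively; filtration plus scintillation readout at 1 h. Single-point duplicates at 25 uM, concentration series for follow-up; activity = signal drop relative to DMSO.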

[3] = biological target: Estrogen receptor beta (Homo sapiens) (UniProt Q92731); assay: OT_ER_ERbERb_1440: Odyssey Thera (OT) 24-hour HEK293T Protein-Complementation Assay for Estrogen Receptor-beta/-beta Homodimer (AID 2283380);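 also: scored as signal increase over DMSO baseline for both agonists and antagonists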
Outline: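 HEK293T cells stably expressing ER beta LBD (aa 310-547) homodimer fragment-complementation reporter, dosed 24 h. Cells formaldehyde-fixed, Draq5-stained; gain in nuclear (agonist) or nuclear plus cytoplasmic (antagonist) fluorescence versus DMSO read by laser scanning cytometry.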

[4] = biological target: Estrogen receptor (Homo sapiens) (UniProt P03372); assay: OT_ERa_GFPERaERE_0480: Odyssey Thera (OT) 8-hour HeLa Transcription Induction Assay for Estrogen Receptor (AID 2283381; active = hit-call score of the fitted dose curve at least 0.9, where 1 is the maximum; inactive = score below 0.9)
Outline: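 Human cervical HeLa cells were treated for 8 hours, after which ERE-driven GFP induction was measured by fluorescence microscopy; increases over DMSO baseline defined activity.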

[5] = biological target: Estrogen receptor (Homo sapiens) (UniProt P03372); assay: OT_ERa_GFPERaERE_0120: Odyssey Thera (OT) 2-hour HeLa Transcription Induction Assay for Estrogen Receptor (AID 2283382)
Outline: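 Cells (human cervical HeLa) receive compound, incubate 2 hours, then are imaged for fluorescent reporter induction. Images are quantified by high content analysis, and activity is fitted as gain of signal against DMSO.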

[6] = biological target: Peroxisome proliferator-activated receptor gamma (Homo sapiens) (UniProt P37231); assay: OT_PPARg_PPARgSRC1_0480: Odyssey Thera (OT) 8-hour Protein-Complementation Assay for Peroxisome Proliferator-activated Receptor Gamma / SRC-1 Co-activator (AID 2283387)
Outline: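 HEK293T transiently transfected with PPARg and SRC-1 fused to Venus YFP fragments, compounds 8 h at 37C. Fixed, Draq5-stained cells imaged; nuclear/cytoplasmic 488 nm fluorescence ratio over at least 350 cells per image; gain fitted versus DMSO.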

[7] = biological target: Peroxisome proliferator-activated receptor gamma (Homo sapiens) (UniProt P37231); assay: OT_PPARg_PPARgSRC1_1440: Odyssey Thera (OT) 24-hour Protein-Complementation Assay for Peroxisome Proliferator-activated Receptor Gamma/ SRC-1 Co-activator (AID 2283388)
Outline: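 HEK293T transiently transfected with PPARg/SRC-1 split-Venus YFP fusions 48 h before dosing, then treated 24 h at 37C. Fixed cells imaged; nuclear/cytoplasmic 488 nm fluorescence ratio, gain of signal versus DMSO.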

[8] = biological target: Bile acid receptor (Homo sapiens) (UniProt Q96RI1); assay: OT_FXR_FXRSRC1_0480: Odyssey Thera (OT) 8-hour HEK293T Protein-Complementation Assay for Farnesoid X receptor/SRC-1 Co-activator (AID 2283383)
Outline: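 PCA, HEK293T, 8 h compound exposure; FXR–SRC-1 binding reconstitutes split reporter; fluorescence intensity; positive-direction fit vs DMSO.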

[9] = biological target: Bile acid receptor (Homo sapiens) (UniProt Q96RI1); assay: OT_FXR_FXRSRC1_1440: Odyssey Thera (OT) 24-hour HEK293T Protein-Complementation Assay for Farnesoid X receptor/SRC-1 Co-activator (AID 2283384)
Outline: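 Measures ligand-driven FXR–SRC-1 co-activator recruitment in HEK293T via fragment complementation, fluorescence intensity at 24 h. DMSO served as negative control and baseline for gain-of-signal fitting.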

[10] = biological target: Retinoic acid receptor RXR-alpha (Homo sapiens) (UniProt P19793); assay: OT_NURR1_NURR1RXRa_1440: Odyssey Thera (OT) 24-hour HEK293T Protein Complementation Assay for Nurr1/retinoid X receptor (RXR) (AID 2283386)
Outline: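 Steps: fragment-tagged Nurr1 and RXRα expressed in HEK293T; compounds added; after 24 h, complemented reporter quantified by fluorescence intensity; signal increase over DMSO fitted as the single endpoint.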

Sequence of human Norepinephrine Transporter (NET), SLC6A2 (gene 6530) (P23975 whole entry, looked up): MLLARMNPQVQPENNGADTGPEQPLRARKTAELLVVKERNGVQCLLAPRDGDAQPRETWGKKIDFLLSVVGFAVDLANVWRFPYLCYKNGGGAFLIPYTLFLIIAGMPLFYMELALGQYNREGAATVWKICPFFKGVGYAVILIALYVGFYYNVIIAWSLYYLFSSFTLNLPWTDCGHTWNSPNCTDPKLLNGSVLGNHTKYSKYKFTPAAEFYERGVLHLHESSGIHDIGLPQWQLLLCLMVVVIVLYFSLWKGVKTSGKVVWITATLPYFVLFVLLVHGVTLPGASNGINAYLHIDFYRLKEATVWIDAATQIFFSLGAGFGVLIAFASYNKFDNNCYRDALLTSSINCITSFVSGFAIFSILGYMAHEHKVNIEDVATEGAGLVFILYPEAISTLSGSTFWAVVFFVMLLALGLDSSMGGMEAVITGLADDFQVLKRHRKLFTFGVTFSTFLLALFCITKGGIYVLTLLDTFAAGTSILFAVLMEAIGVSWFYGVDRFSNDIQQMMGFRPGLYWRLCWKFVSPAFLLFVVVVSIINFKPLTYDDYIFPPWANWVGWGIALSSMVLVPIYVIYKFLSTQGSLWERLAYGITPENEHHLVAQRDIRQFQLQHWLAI
Sequence of mouse Estrogen Receptor alpha (Era), Esr1 (gene 13982) (P19785 whole entry, looked up): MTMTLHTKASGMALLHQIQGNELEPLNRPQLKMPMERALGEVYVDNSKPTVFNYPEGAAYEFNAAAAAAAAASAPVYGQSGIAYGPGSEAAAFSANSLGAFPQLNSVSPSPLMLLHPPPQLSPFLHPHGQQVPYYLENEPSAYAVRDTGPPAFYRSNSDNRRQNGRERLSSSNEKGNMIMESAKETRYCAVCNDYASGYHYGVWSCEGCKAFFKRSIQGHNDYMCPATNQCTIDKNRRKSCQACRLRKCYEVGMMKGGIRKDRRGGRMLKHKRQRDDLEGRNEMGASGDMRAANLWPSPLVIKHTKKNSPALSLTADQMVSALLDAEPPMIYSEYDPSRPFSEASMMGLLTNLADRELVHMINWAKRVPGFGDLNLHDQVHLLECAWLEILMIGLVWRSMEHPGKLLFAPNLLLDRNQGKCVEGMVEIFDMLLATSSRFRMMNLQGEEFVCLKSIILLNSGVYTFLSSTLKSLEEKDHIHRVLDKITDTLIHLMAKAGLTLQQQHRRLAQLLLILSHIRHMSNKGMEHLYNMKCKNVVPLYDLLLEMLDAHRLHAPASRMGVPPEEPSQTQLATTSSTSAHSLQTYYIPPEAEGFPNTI
Sequence of Estrogen receptor (Homo sapiens) (P03372 whole entry, looked up): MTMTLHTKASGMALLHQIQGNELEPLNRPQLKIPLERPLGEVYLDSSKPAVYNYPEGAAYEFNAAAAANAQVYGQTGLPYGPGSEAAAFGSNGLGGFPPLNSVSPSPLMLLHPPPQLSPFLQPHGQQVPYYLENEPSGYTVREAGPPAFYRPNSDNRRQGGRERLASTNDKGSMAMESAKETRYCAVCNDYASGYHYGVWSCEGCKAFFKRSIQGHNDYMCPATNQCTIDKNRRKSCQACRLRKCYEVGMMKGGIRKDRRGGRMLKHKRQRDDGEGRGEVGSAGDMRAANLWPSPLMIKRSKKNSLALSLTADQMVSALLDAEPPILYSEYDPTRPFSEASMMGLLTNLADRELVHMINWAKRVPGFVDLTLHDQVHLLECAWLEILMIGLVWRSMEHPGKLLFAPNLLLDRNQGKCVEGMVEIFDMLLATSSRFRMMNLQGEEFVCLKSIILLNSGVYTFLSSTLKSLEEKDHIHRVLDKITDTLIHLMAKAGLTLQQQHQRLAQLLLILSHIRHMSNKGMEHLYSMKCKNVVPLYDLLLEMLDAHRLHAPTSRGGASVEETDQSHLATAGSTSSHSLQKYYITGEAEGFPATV
Sequence of Bile acid receptor (Homo sapiens) (Q96RI1 whole entry, looked up, the tested form may be a part): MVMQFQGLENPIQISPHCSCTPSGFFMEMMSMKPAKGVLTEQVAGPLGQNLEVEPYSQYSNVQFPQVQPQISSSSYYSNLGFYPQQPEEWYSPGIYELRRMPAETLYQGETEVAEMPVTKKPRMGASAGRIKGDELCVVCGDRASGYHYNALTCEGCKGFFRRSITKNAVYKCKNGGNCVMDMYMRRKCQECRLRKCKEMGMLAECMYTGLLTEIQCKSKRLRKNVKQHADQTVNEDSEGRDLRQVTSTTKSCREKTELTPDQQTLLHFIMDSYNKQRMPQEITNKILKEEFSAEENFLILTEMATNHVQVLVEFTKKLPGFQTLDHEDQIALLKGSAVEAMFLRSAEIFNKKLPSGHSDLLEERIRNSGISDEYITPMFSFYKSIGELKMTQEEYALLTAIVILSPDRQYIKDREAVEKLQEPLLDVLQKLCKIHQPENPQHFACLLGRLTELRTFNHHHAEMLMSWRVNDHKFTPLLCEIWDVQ
Sequence of Estrogen receptor beta (Homo sapiens) (Q92731 whole entry, looked up, the tested form may be a part): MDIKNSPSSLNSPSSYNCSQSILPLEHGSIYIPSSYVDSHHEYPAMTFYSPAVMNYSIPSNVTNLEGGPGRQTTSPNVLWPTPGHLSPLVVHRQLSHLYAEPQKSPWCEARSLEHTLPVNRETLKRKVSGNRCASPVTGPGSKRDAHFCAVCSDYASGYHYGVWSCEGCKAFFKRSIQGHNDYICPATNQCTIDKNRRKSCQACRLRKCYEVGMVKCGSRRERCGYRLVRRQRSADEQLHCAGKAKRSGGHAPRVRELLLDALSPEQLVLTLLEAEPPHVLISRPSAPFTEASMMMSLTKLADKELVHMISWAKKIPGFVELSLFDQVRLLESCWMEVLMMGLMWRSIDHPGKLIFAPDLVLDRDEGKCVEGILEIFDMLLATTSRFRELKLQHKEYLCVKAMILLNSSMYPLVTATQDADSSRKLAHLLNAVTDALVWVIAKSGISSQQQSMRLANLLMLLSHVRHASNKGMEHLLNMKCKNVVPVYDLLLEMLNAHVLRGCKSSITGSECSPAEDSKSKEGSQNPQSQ
Sequence of Peroxisome proliferator-activated receptor gamma (Homo sapiens) (P37231 whole entry, looked up, the tested form may be a part): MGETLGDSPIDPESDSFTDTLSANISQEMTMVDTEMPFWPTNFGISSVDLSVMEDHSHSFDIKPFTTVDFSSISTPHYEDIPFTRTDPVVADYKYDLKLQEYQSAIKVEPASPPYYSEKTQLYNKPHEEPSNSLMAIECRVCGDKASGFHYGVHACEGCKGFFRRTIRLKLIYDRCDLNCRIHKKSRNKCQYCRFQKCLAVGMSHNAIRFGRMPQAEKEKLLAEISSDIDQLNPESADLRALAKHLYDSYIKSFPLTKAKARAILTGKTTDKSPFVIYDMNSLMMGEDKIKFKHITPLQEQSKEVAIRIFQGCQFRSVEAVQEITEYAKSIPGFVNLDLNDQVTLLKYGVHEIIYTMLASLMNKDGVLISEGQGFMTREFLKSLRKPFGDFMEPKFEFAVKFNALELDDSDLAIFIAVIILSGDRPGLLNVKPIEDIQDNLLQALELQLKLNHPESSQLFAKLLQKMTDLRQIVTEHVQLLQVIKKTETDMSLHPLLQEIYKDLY
Sequence of Retinoic acid receptor RXR-alpha (Homo sapiens) (P19793 whole entry, looked up, the tested form may be a part): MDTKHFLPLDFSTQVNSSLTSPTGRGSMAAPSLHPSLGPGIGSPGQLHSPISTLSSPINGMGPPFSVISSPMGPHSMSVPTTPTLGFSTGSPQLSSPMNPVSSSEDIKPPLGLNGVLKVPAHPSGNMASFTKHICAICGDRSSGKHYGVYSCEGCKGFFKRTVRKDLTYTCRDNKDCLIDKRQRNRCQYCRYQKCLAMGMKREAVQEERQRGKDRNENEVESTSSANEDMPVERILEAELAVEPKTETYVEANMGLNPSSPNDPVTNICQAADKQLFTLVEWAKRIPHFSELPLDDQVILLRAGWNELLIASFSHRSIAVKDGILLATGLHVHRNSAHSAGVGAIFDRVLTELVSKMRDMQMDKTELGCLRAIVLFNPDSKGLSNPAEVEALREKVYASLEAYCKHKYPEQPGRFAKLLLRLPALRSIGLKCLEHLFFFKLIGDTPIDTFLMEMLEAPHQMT

## O=C1CCCCCN1SSN1CCCCCC1=O
[1]
  outcome: inactive

## c1ccc2c(c1)ccc1ncccc12
[2]
  AC50: 7.22 µM (active)

## O=C(O)CCCCCCCCCC(=O)O
[1]
  outcome: inactive

## Cc1cccc(N(C)C(=S)Oc2ccc3ccccc3c2)c1
[1]
  outcome: inactive

## CCCCC/C=C\C/C=C\CCCCCCCC(=O)OC
[2]
  AC50: 25 µM (active)
[1]
  outcome: inactive
[3]
  outcome: inactive
[4]
  outcome: inactive
[5]
  outcome: inactive
[6]
  outcome: inactive
[7]
  outcome: inactive

## CC(C)c1ccc2c(c1)CC[C@H]1[C@](C)(CN)CCC[C@]21C
[1]
  outcome: inactive

## O=CN1CCCCC1
[1]
  outcome: inactive

## CCOC(=O)N1CCC(=C2c3ccc(Cl)cc3CCc3cccnc32)CC1
[1]
  outcome: inactive

## C=C[C@](C)(O)CC[C@@H]1[C@@]2(C)CCCC(C)(C)[C@@H]2CC[C@@]1(C)O
[1]
  outcome: inactive

## O=C(O)c1ccccc1Nc1cccc(C(F)(F)F)c1
[1]
  outcome: inactive

## CC(C)(c1cc(Br)c(OCCO)c(Br)c1)c1cc(Br)c(OCCO)c(Br)c1
[1]
  outcome: inactive

## O=C(c1ccc(O)cc1)c1ccc(O)cc1O
[1]
  AC50: 1.29 µM (active)

## CCC(C)OC(=O)c1ccc(O)cc1 (stereo unspecified)
[1]
  AC50: 4.99 µM (active)

## C=CC(C)(CCC=C(C)C)OC(=O)CC(C)C (stereo unspecified)
[1]
  outcome: inactive

## CC(=O)[C@H]1[C@H](C#N)C[C@H]2[C@@H]3CC=C4C[C@@H](O)CC[C@]4(C)[C@H]3CC[C@@]21C
[1]
  AC50: 4.26 µM (active)
[3]
  outcome: inactive
[4]
  outcome: inactive
[5]
  outcome: inactive
[8]
  outcome: inactive
[9]
  outcome: inactive
[10]
  outcome: inactive
[6]
  outcome: inactive
[7]
  outcome: inactive

## CC/C=C\C/C=C\C/C=C\CCCCCCCC(=O)O
[1]
  outcome: inactive
[3]
  outcome: inactive
[4]
  outcome: inactive
[5]
  outcome: inactive
[8]
  outcome: inactive
[9]
  outcome: inactive
[6]
  outcome: inactive
[7]
  outcome: inactive

## [Cl][Bi]([Cl])([c]1ccccc1)([c]1ccccc1)[c]1ccccc1
[1]
  outcome: inactive

## CCCCCCCC/C=C\CCCCCCCC(=O)O
[1]
  AC50: 35.8 µM (active)
[3]
  outcome: inactive
[4]
  outcome: inactive
[5]
  outcome: inactive
[8]
  outcome: inactive
[6]
  outcome: inactive
[7]
  outcome: inactive

## O=[N+]([O-])c1ccc(CO)cc1
[2]
  outcome: inactive

## CC(C)(C)C(=O)CCc1ccc(Cl)cc1
[1]
  outcome: inactive

## O=C(O)CCCC[C@@H]1SC[C@@H]2NC(=O)N[C@@H]21
[1]
  outcome: inactive
[3]
  outcome: inactive
[4]
  outcome: inactive
[5]
  outcome: inactive
[6]
  outcome: inactive
[7]
  outcome: inactive

## CCCCCCCCCCCCCCCC[N+](C)(C)CC
[2]
  AC50: 2.32 µM (active)

## O=C1Nc2ccccc2C1(c1ccc(O)cc1)c1ccc(O)cc1
[1]
  AC50: 6.61 µM (active)

## CCCCCCCC[N+](C)(CCCCCCCC)CCCCCCCC
[1]
  AC50: 0.338 µM (active)
[3]
  outcome: inactive
[4]
  outcome: inactive
[5]
  AC50: 12.4 µM (active)
[6]
  outcome: inactive
[7]
  outcome: inactive

Source: PubChem BioAssay (EPA / NIEHS)
